Hits are enriched below; roughly 1.3% of the tested compounds scored in any of these assays.
PREPL inh: human PREPL enzyme inhibition. recombinant PREPL, fluorescence polarization activity-based probe. inhibition, % at 5.96 µM. 320,000 compounds, 0.68% hits. AID 2751;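 note: 0% = enzyme with DMSO and 100% = wells lacking enzyme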
PME-1 inh: blocks human protein phosphatase methylesterase 1. Q9Y570. recombinant PME-1, FP-Rh probe fluorescence polarization. inhibition, % at 5.9 µM. 320,000 compounds, 0.53% hits;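 active = inhibition above the campaign mean of all compounds plus 3 SD, cut at about 26% in these data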;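 note: competitive labeling of PME-1 active site by serine hydrolase directed probe; 0% = PME-1 with DMSO and 100% = wells lacking PME-1 enzyme; inhibitors block probe labeling so polarization falls and inhibition rises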
LYPLA1 counter: blocks human lysophospholipase 1, a PME1 counter-screen; O75608; recombinant LYPLA1, FP-Rh probe fluorescence polarization; inhibition, % at 5.9 µM; 320,000 compounds, 0.16% hits; AID 2174;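 active = inhibition above the mean of all tested compounds plus 3 SD, set per campaign, cut at about 14% in these data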;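 note: inhibitors block serine hydrolase probe labeling of LYPLA1 so polarization falls; 0% = enzyme with DMSO and 100% = wells lacking LYPLA1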
Target sequence (O75608 whole entry, looked up): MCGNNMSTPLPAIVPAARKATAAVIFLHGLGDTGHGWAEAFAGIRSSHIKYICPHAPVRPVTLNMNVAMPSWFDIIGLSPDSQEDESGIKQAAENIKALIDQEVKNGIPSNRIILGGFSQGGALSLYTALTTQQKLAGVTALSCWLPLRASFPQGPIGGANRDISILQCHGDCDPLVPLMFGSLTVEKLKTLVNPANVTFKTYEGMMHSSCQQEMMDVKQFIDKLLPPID
LYPLA2 counter: blocks human lysophospholipase 2, a PME1 counter-screen | O95372 | recombinant LYPLA2, FP-Rh probe fluorescence polarization | inhibition, % at 5.9 µM | 320,000 compounds, 0.38% hits;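 active = inhibition above the screen-wide mean plus 3 SD, limit set per campaign, cut at about 26% in these data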;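 note: 0% = LYPLA2 with DMSO and 100% = wells lacking LYPLA2 enzyme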
Target sequence (O95372 whole entry, looked up): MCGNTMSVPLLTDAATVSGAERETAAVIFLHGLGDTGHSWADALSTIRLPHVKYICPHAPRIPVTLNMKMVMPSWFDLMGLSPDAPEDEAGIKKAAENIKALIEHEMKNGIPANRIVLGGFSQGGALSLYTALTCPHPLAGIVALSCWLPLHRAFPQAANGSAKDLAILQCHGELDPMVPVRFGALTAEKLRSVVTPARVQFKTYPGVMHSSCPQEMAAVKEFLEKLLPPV
Fam108B inh: Fam108B inhibition, counter-screen for RBBP9 inhibitors; inhibition, % at 9.51 µM; recombinant Fam108B, FP-Rh probe fluorescence polarization; 300,000 compounds, 0.33% hits;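 active = inhibition above the screen mean inhibition plus 3 SD, computed separately per campaign, cut at about 18% in these data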;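 note: inhibitors lower polarization as less probe binds the enzyme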
PREPL inh cf: human PREPL inhibition, confirmation. recombinant PREPL, fluorescence polarization activity probe. inhibition, % at 5.96 µM. shares compounds with PREPL inh. 2,000 compounds, 67% hits;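 note: 0% = protein with DMSO and 100% = wells lacking protein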
Starred values were filed as active, the others as inactive; nt = no result shown. Cut-off read from the data, not from the text of the source, unless noted: active = inhibition above about 43%; inactive = the rest.

SMILES	PREPL inh	PME-1 inh	LYPLA1 counter	LYPLA2 counter	Fam108B inh	PREPL inh cf
c1ccc2c(NCCc3c[nH]c4ccccc34)c3ccccc3nc2c1	49.9*	-81.5	6.3	4.4	0.7	57.2*
CCc1ccc(S(=O)(=O)N2CCN(C(=O)c3cccnc3)CC2)cc1	1.0	2.8	2.8	0.9	-0.3	nt
Cc1ccc(N(CC(=O)N(C)Cc2ccccc2)S(C)(=O)=O)cc1C	7.5	-1.7	3.6	4.1	1.6	nt
O=C1/C(=C/c2cccc(Cl)c2)SC(=S)N1CCC(=O)N1CCCCC1CCO (centres undefined)	45.0*	-6.8	-0.5	-3.9	-11.1	43.9*
CC(C)C[C@@H]1CN=C(N)N1C[C@@H]1CCCN1C[C@@H](C(C)C)N1C[C@@H](Cc2ccccc2)N(CCCC2CCCC2)C1=N	59.5*	nt	nt	nt	nt	51.0*
O=C(C1=C[C@H](c2ccc(Br)cc2)C[C@H](OCCCCO)O1)N1CCN(Cc2ccc3c(c2)OCO3)CC1	34.0	4.5	-4.6	7.4	-2.2	nt
C=C1CC(C(=O)N/N=C/c2ccccc2)C1	16.1	-1.0	-5.5	-4.7	-2.4	nt
c1cncc(CNc2ccc3c(c2)OCO3)c1	44.4*	7.5	-1.2	-8.3	2.6	52.4*
O=C(C1=C[C@@H](c2ccc(Br)cc2)C[C@@H](OCCCCO)O1)N1CCN(Cc2ccccc2)CC1	62.7*	0.6	-4.4	7.0	0.3	57.2*
CCO[C@H]1OC(C(=O)NCc2nc3ccccc3[nH]2)=C[C@@H](c2ccc3c(c2)OCO3)[C@@H]1CCCO	10.5	0.7	-1.3	0.9	-1.9	nt
CN1CCN(C(=O)C2=C[C@@H](c3ccc4c(c3)OCO4)C[C@@H](OCc3ccc(CO)cc3)O2)CC1	45.5*	1.1	-1.2	-1.6	-4.6	53.5*
COc1ccc(NCC(=O)N/N=C/C=C\c2ccccc2)cc1	67.3*	-7.3	-2.5	2.2	2.6	45.7*
COc1ccc(-n2nc3c(N4CCC(C(=O)NCCc5ccccc5C)CC4)nnc(C)c3c2C)cc1	51.9*	0.2	-2.2	7.8	6.2	37.4
COc1ccc(N(C)S(=O)(=O)c2ccc(Cl)c(C(=O)NCC(C)(C)N3CCOCC3)c2)cc1	-0.5	1.6	-6.2	-5.9	nt	nt
COc1ccc(Nc2nc(N3CCCC3)c3ccccc3n2)cc1	76.8*	-105.2	5.4	1.1	-0.9	62.5*
COc1ccc(C(CCNCc2ccc(N(C)C)cc2)c2ccccc2)cc1 (centres undefined)	54.2*	-1.8	0.6	0.0	2.0	64.0*
CCN(CC)C(=O)c1csc(Nc2ccc(C)cc2)n1	6.7	2.3	1.2	3.6	2.1	nt
O=C1CCC(c2ccccc2)=NN1Cc1c(F)cccc1Cl	-29.4	18.1	-1.8	6.5	2.1	nt
COc1ccccc1C(=O)NCC(=O)NCc1cc(=O)n(C)c(=O)n1C	6.7	2.0	4.2	10.2	-1.7	nt
N=C1/C(=C\c2ccc(OC(=O)c3ccccc3)cc2)C(=O)N=C2SC(N3CCOCC3)=NN12	60.6*	2.4	-1.1	9.1	10.3	42.5
C#CCOCCOCCOCCNc1nc(N2CCN(C(=O)[C@H](Cc3ccc(O)cc3)n3cc([C@@H](N)C(C)CC)nn3)CC2)nc(N2CCN(C(=O)[C@H](Cc3cc4ccccc4[nH]3)n3cc([C@@H](N)C(C)CC)nn3)CC2)n1 (some centres undefined)	46.5*	-1.6	-0.7	-2.4	-0.3	41.3
O=C(c1cccnc1)N1CCN(Cc2ccc3ccccc3c2)CC1	45.2*	-6.8	-1.6	5.6	-2.7	36.3
COc1ccc(Cl)cc1C(=O)Nc1cccnc1Cl	-0.5	-5.5	-6.7	-6.0	-4.4	nt
CCCCN1C(=N)N([C@@H](CCC)CN2CCC[C@H]2CN2C(N)=NC[C@H]2CC(C)C)C[C@H]1Cc1ccccc1	48.3*	nt	nt	nt	nt	49.3*

Bioassay records (PubChem)
